About 2,000 (36%) of roughly 5,500 compounds were called active. Another 18% or so got no clear call; they are omitted. Cut-off read from the data, not from the text of the source: active = normalized growth mostly below about 0.91 (no sharp cut-off); inconclusive = no clear call, values can overlap the other calls; inactive = mostly above about 0.92. This is one part of the list.
Experiment: chemical genetic growth profiling, strain panel (AID 1159580);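 note: tested at 20 µM; growth read once vehicle control cultures reached saturation at 30 °C; 1 = growth at the plate median or of vehicle wells; lower values mean less growth of the strain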
Conditions: S. cerevisiae deletion strains, growth OD

Measured: normalized growth

CCCCCCCCCCC/C=C\C(C)(C)/C=C\CCCC(=O)O
inactive: locus YAL040C, strain CLN3, stronger effect = lower value 1.02 | locus YCL061C, strain MRC1 (second series), stronger effect = lower value 1.04 | locus YDR150W, strain NUM1, stronger effect = lower value 1.01 | locus YDR363W, strain ESC2, stronger effect = lower value 1.04 | locus YER002W, strain NOP16, stronger effect = lower value 1.04 | locus YJR075W, strain HOC1, stronger effect = lower value 1.02 | locus YMR263W, strain SAP30, stronger effect = lower value 1.03 | locus YMR307W, strain GAS1, stronger effect = lower value 0.974 | locus YNL128W, strain TEP1, stronger effect = lower value 0.996 | locus YNL153C, strain GIM3, stronger effect = lower value 0.967 | locus YNL175C, strain NOP13, stronger effect = lower value 1.01 | locus YNL197C, strain WHI3, stronger effect = lower value 0.985 | locus YNL224C, strain SQS1, stronger effect = lower value 1 | locus YNL322C, strain KRE1, stronger effect = lower value 1.02 | locus YOR083W, strain WHI5 (second series), stronger effect = lower value 0.965 | locus YPL055C, strain LGE1, stronger effect = lower value 1.08
